Laboratory results reported in PubChem BioAssay.
Active and inactive are the calls of the source. Unless noted, the rule behind the calls is not given here.

Assay: P. aeruginosa biofilm formation inhibitors, primary screen, strain PAO1, LB-PBS medium, absorbance 600 nm (AID 1176)
Details: P. aeruginosa PAO1 growth/biofilm, A600, 12 h; higher = more signal
Note: test concentration not given here.

z-score, inactive:
O[C@@H](Cc1ccccc1)[C@@H](/C=C/C1CC1)N(CC#Cc1ccccc1)Cc1ccccc1Br -0.59, COc1cc2c(cc1O)C=[N+](Cc1sc3ccccc3c1Cl)CC2 0.034, COc1ccc(C#Cc2ccc3c(c2)[C@]2(C(=O)N3)[C@H](C(=O)O)[C@H]3C(=O)O[C@H](c4ccccc4)[C@H](c4ccccc4)N3[C@@H]2c2ccc(O)cc2)cc1 0.381, Cn1cccc1C(O)C1C=CC2C(=O)N(c3ccccc3)C(=O)C2N1Nc1ccccc1 (stereo not given) 0.571, Cc1ccc(F)cc1S(=O)(=O)N[C@@H]1CCN(Cc2ccc(Br)cc2)C1 -0.73, CC1CC/C=C\[C@H]2OC34C=CCN(Cc5ccccc5)C(=O)[C@H]3N(C(CO)C(C)C)C(=O)[C@@H]4C2C(=O)O1 (stereo not given in full) 0.205, CCOC(=O)C1=C[C@@H](C(C)C)N(S(=O)(=O)c2ccc(C)cc2)[C@H]1c1ccc(C(F)(F)F)cc1 -0.0322, COCCCNC(=O)[C@@]1(Sc2ccc(C)cc2)CC(=O)N(C2Cc3ccccc3C2)[C@@H]1c1ccc(CO)cc1 0.779, C[N+](C)(C)CCCC[C@@H]1NC(=O)[C@@H]2C[C@H](C(=O)NCCCCCCN)[C@H](c3cccc(OCCO)c3)N2C1=O -0.117, C=CCC(OC(C)=O)[C@@H]1[C@@H](N(Cc2ccc(-c3ccccc3)cc2)C(=O)c2ccc(-c3ccccc3)cc2)c2cc(OCCCO)ccc2N1C(=O)c1ccc2ccccc2c1 (stereo not given in full) 0.35, CC1CC/C=C\[C@H]2OC34C=CCN(C(C)C)C(=O)[C@H]3N(CCO)C(=O)[C@@H]4C2C(=O)O1 (stereo not given in full) -0.413, CCCNC(=O)[C@@H]1c2ccccc2C(=O)N(Cc2ccc(OC(F)(F)F)cc2)[C@H]1c1ccc(CO)cc1 -0.217, CC(C)NC(=O)[C@@]1(C)c2ccccc2C(=O)N(Cc2ccc(OC(F)(F)F)cc2)[C@H]1c1ccc(CO)cc1 0.559, COc1ccc(CCNC(=O)[C@@]2(Cc3ccccc3I)c3ccccc3C(=O)N(C3CCCCC3)[C@H]2c2ccc(CO)cc2)cc1 0.462

Assay: S. cerevisiae RM11-1a growth modifiers, primary screen, strain RM11-1a, OD600, basal, 24 h (AID 1177);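 note: cultures grown under basal conditions with no added stressor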
Details: OD600, 24 h, higher = more signal, called active from +8 up or from −8 down

z-score, inactive:
O=C(O)[C@@H]1[C@@H]2C(=O)N(c3ccccc3)C(=O)[C@@H]2C[C@@H]1Sc1ccccc1 1.48, CCOC(=O)C1=CC[C@@H](c2ccccc2F)N(S(=O)(=O)c2ccc(C)cc2)[C@H]1c1ccccc1 0.262, C=CCN1Cc2ccccc2[C@@H]2OC(c3ccc(OCCCO)cc3)=N[C@]2(CC=C)C1=O -0.0316, O=C(NCCN1CCOCC1)[C@@H]1c2ccccc2C(=O)N(C2Cc3ccccc3C2)[C@H]1c1ccc(CO)cc1 -1.44, C=CCC(OC(C)=O)[C@@H]1[C@@H](N(Cc2cccc3ccccc23)C(=O)Cc2ccc(OC)cc2)c2cc(OCCCO)ccc2N1C(=O)c1ccc(-c2ccccc2)cc1 (stereo not given in full) -0.352, CC(C)[Si](C#CCCCC#N)(O[C@H](c1ccccc1)c1cn(Cc2ccccc2)nn1)C(C)C -0.431, NCCCCCCNC(=O)[C@@H]1C[C@@H]2C(=O)N[C@@H](CCCCN)C(=O)N2[C@@H]1c1ccc(O)cc1 -0.476, CCN(CC)c1ccc(N2CC=CC34O[C@@H]5/C=C\CCCOC(=O)C5[C@H]3C(=O)N(C(C)CO)[C@@H]4C2=O)cc1 (stereo not given in full) -0.355, CC(C)N1C(=O)C[C@@](C(=O)O)(c2ccc([N+](=O)[O-])cc2)[C@H]1c1ccc(CO)cc1 0.196, CN(C)C(=O)[C@@]1(Cc2ccccc2)N=C(c2ccc(OCCCO)cc2)O[C@H]1c1ccccc1 0.319, Cc1ccc(S[C@]2(C(=O)NC(C)C)CC(=O)N(Cc3cc(C(F)(F)F)cc(C(F)(F)F)c3)[C@@H]2c2ccc(CO)cc2)cc1 -0.656, COCC(=C=CC[C@H](O)c1ccc(CO)o1)CCO 0.256, CCCCCN1CC=CC23O[C@@H]4/C=C\CCCOC(=O)C4[C@H]2C(=O)N(C(C)CO)[C@@H]3C1=O (stereo not given in full) 0.493, COc1ccc([Si](C)(C)[C@@H]2[C@@H](CCO)O[C@]3(C(=O)N(Cc4cccc(NC(=O)[C@H](C)O)c4)c4ccccc43)[C@H]2C)cc1 4.9, Cc1ccc(S[C@]2(C(=O)NCc3ccccc3)CC(=O)N(C3CCCCC3)[C@@H]2c2ccc(CO)cc2I)cc1 -0.505, CC(C)c1ccc(NN2C(C(O)c3ccc(F)cc3)C=CC3C(=O)N(c4ccccc4)C(=O)C32)cc1 (stereo not given) 0.737, COC(=O)[C@@]1(Cc2ccccc2)[C@H]2c3cc(C(=O)N4CCCC4)n(CCc4ccccn4)c3C[C@H]2CN1C(=O)c1ccccc1 0.23, CCCN1C(=O)[C@]2(Cc3ccccc31)N=C(c1ccc(OCCCO)cc1)O[C@@H]2c1ccccc1 1.4, O=C1[C@H]2C=C(I)[C@H](C[C@@H]2OCCOCCO)[C@@]12CO2 -0.145, CCCCCCc1nc(Cc2cc(OC)c(OC)c(OC)c2)cc2c1[Si](C(C)C)(C(C)C)OC2 -0.0979, COC(=O)C(CC#Cc1ccc2c(c1)[C@]1(C(=O)N2)[C@H](c2ccc(O)cc2)N2[C@H](c3ccccc3)[C@H](c3ccccc3)OC(=O)[C@H]2[C@@H]1C(=O)NC[C@H](O)c1ccccc1)C(=O)OC 0.379, COCCOC(=O)N1C(=O)[C@@]2(c3cc(C#CC4=CCCCC4)ccc31)[C@H](c1ccccc1OCCO)N1[C@H](c3ccccc3)[C@H](c3ccccc3)OC(=O)[C@H]1[C@@H]2C(=O)N1CCN(c2ncccn2)CC1 0.756, O[C@@H](Cc1ccccc1)[C@@H](/C=C/C1CC1)N(CC#Cc1ccccc1)Cc1ccccc1Br 1.43, COc1cc2c(cc1O)C=[N+](Cc1sc3ccccc3c1Cl)CC2 -0.319, COc1ccc(C#Cc2ccc3c(c2)[C@]2(C(=O)N3)[C@H](C(=O)O)[C@H]3C(=O)O[C@H](c4ccccc4)[C@H](c4ccccc4)N3[C@@H]2c2ccc(O)cc2)cc1 0.128, Cn1cccc1C(O)C1C=CC2C(=O)N(c3ccccc3)C(=O)C2N1Nc1ccccc1 (stereo not given) -0.529, Cc1ccc(F)cc1S(=O)(=O)N[C@@H]1CCN(Cc2ccc(Br)cc2)C1 -0.184, CC1CC/C=C\[C@H]2OC34C=CCN(Cc5ccccc5)C(=O)[C@H]3N(C(CO)C(C)C)C(=O)[C@@H]4C2C(=O)O1 (stereo not given in full) 0.558, CCOC(=O)C1=C[C@@H](C(C)C)N(S(=O)(=O)c2ccc(C)cc2)[C@H]1c1ccc(C(F)(F)F)cc1 2.24, COCCCNC(=O)[C@@]1(Sc2ccc(C)cc2)CC(=O)N(C2Cc3ccccc3C2)[C@@H]1c1ccc(CO)cc1 -1.35, C[N+](C)(C)CCCC[C@@H]1NC(=O)[C@@H]2C[C@H](C(=O)NCCCCCCN)[C@H](c3cccc(OCCO)c3)N2C1=O -0.0966, C=CCC(OC(C)=O)[C@@H]1[C@@H](N(Cc2ccc(-c3ccccc3)cc2)C(=O)c2ccc(-c3ccccc3)cc2)c2cc(OCCCO)ccc2N1C(=O)c1ccc2ccccc2c1 (stereo not given in full) -0.583, CC1CC/C=C\[C@H]2OC34C=CCN(C(C)C)C(=O)[C@H]3N(CCO)C(=O)[C@@H]4C2C(=O)O1 (stereo not given in full) 0.651, CCCNC(=O)[C@@H]1c2ccccc2C(=O)N(Cc2ccc(OC(F)(F)F)cc2)[C@H]1c1ccc(CO)cc1 0.532, CC(C)NC(=O)[C@@]1(C)c2ccccc2C(=O)N(Cc2ccc(OC(F)(F)F)cc2)[C@H]1c1ccc(CO)cc1 0.973, COc1ccc(CCNC(=O)[C@@]2(Cc3ccccc3I)c3ccccc3C(=O)N(C3CCCCC3)[C@H]2c2ccc(CO)cc2)cc1 -2.65
